Compound activity from PubChem BioAssay.
POLB inh = inhibitors of human DNA polymerase beta; P06746; Pol beta primer extension/strand displacement, fluorescence kinetic; Potency, µM (highest dose often 114 µM), without a hit: top-dose activity change, negative = inhibition, actives largely listed as inhibitors; 340,000 tested, 1.3% active; also: % is scaled to controls: 0 for no effect and ±100 for the full control effect
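Pol beta (10 nM) was preincubated with compound for 15 min at room temperature. The reaction was then started with 50 nM substrate and read immediately and after a further 10 min at room temperature.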
Pol iota inh = blocks human DNA polymerase iota activity | Q9UNA4 | Pol iota fluorescent replication assay, 10 min | Potency, µM (doses to about 115 µM), for the others: top-dose activity, negative = inhibition, most hits filed as inhibitors | 390,000 tested, 1% active | AID 588590
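Fluorescent replication assay read twice, at 0 min and 10 min after adding 50 nM (final) substrate. Enzyme (10 nM) and compounds were first incubated 15 min at room temperature; enzyme-free buffer wells were negative controls.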
WRN helicase inh = blocks human WRN helicase. WRN helicase unwinding, fluorescent forked duplex, kinetic. AID 651768. Potency, µM (series often up to 114 µM), for the others: top-dose activity change, negative = inhibition, most hits filed as inhibitors. Q14191. 360,000 tested, 0.46% active; also: % is scaled to controls: 0 for no effect and ±100 for the full control effect; nearly all actives have a fitted effect of over 55% in size
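Primary qHTS, 1536-well format. 20 nM WRN + compound, 15 min RT; start with 100 nM forked fluorophore/quencher duplex, 2 mM ATP (final); kinetic read ex 525/em 598 nm.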
POLK inh = blocks human DNA polymerase kappa activity; 400,000 tested, 0.53% active; purified Pol kappa, fluorescent DNA synthesis assay, 10 min; Potency, µM (series often up to 107 µM), for the others: at the top dose activity, negative = inhibition, actives largely listed as inhibitors; also: % is scaled to controls: 0 for no effect and ±100 for the full control effect
Target sequence (Q9UBT6 whole entry, looked up): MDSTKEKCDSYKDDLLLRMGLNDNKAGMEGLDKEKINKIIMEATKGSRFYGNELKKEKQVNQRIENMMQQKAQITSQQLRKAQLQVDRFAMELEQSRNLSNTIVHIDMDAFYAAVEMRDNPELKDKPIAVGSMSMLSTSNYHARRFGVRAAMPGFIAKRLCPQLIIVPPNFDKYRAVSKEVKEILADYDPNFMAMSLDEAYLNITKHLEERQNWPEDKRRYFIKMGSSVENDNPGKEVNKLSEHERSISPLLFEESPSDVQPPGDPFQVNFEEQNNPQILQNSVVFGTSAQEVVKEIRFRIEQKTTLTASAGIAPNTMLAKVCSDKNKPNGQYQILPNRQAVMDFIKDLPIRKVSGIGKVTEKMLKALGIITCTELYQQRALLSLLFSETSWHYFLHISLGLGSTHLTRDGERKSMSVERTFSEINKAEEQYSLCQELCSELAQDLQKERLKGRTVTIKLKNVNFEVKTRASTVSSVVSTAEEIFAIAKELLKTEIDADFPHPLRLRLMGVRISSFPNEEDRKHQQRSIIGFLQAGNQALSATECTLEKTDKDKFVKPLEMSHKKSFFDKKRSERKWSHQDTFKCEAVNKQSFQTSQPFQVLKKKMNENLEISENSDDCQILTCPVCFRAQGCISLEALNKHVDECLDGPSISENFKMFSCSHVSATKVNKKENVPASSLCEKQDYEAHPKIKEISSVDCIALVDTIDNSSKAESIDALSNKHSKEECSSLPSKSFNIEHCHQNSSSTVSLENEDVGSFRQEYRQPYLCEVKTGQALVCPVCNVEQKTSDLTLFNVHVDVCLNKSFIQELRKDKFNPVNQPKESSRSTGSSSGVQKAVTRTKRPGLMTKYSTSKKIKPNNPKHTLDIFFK
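Inhibition of 10 nM Pol kappa is measured by a fluorescent read-out at 0 and 10 min following addition of 50 nM substrate (final), with a 15-min room-temperature compound preincubation.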
POLH inh = blocks human DNA polymerase eta activity | Q9Y253 | recombinant Pol eta, fluorescent DNA replication assay | Potency, µM (series often up to 114 µM), for inactives: at the highest dose activity change, negative = inhibition, usual class: inhibitors | 390,000 tested, 1.2% active; also: % is scaled to controls: 0 for no effect and ±100 for the full control effect
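Pol eta (10 nM) was preincubated with compounds for 15 min at room temperature, after which fluorescent replication substrate (50 nM final) was added to start the reaction. Fluorescence was read kinetically at 0 and 10 min.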
Starred values were filed as active, the others as inactive; ! = a repeat was not active; [ ] = another dose, or the depositor's remark. An excerpt weighted towards active compounds, which were near 2.3% of everything screened. Calls follow the shape of the dose curve; as a rule, active = well fitted curve in the direction sought with a large enough effect; inconclusive = small, poorly fitted or top-dose-only effect, or another doubt; inactive = no such curve, though single readings can be large; an effect the other way counts as inactive or inconclusive. Potency is read from the fitted curve at half-maximal effect.

Results for O=C(CSc1ccc(-c2ccco2)nn1)c1ccc(F)cc1 ?
POLB inh: inconclusive; Pol iota inh: 14.1µM*; WRN helicase inh: 44.7µM*; POLK inh: 31.6µM*; POLH inh: inconclusive

How did O=c1cc(-c2ccc(O)cc2)oc2cc(O)cc(O)c12 do in these assays?
POLB inh: -12.0%[57.1 µM]; Pol iota inh: inconclusive; WRN helicase inh: -7.0%; POLK inh: 20µM*!; POLH inh: inconclusive

Results for CCOC(=O)c1ccc2c(c1)C1C=CCC1C(C(=O)OCC)N2 (stereo unspecified) ?
POLB inh: inconclusive; Pol iota inh: inconclusive; WRN helicase inh: -11.2%[57.1 µM]; POLK inh: -22.8%; POLH inh: inconclusive

How did O=C(N/N=C/c1ccccn1)c1cc(-c2ccc(Cl)s2)[nH]n1 do in these assays?
POLB inh: 35.5µM*; Pol iota inh: 27.0%; WRN helicase inh: -15.2%; POLK inh: -6.9%; POLH inh: -10.9%

Results for CSCC[C@H](NC(=O)[C@H](Cc1ccc(OS(=O)(=O)O)cc1)NC(=O)[C@@H](N)CC(=O)O)C(=O)NCC(=O)N[C@@H](Cc1c[nH]c2ccccc12)C(=O)N[C@@H](CCSC)C(=O)N[C@@H](CC(=O)O)C(=O)N[C@@H](Cc1ccccc1)C(N)=O ?
POLK inh: 7.5%[60.1 µM]

What do the screens show for `CN(CC(=O)NCc1ccccc1)CC(=O)Nc1ccc(Cl)c(C(F)(F)F)c1`?
Pol iota inh: 48.2%; WRN helicase inh: 3.7%; POLK inh: 0.5%; POLH inh: inconclusive

How did CN(Cc1ccsc1)C(=O)Cn1cc(Br)ccc1=O do in these assays?
POLB inh: 16.0%; Pol iota inh: 22.4µM*; WRN helicase inh: -7.5%; POLK inh: -16.9%; POLH inh: -2.5%

Results for O=C(COC(=O)Cc1n[nH]c(=O)c2ccccc12)Nc1ncc(Cl)cc1Cl ?
Pol iota inh: 11.8%; WRN helicase inh: -10.3%[11.6 µM]; POLK inh: -2.6%; POLH inh: 79.4µM*

What do the screens show for `CC(C)C(=O)N1CCN(CCN2C(=O)c3cccc4cccc(c34)C2=O)CC1`?
POLB inh: 89.1µM*; Pol iota inh: 13.0%; WRN helicase inh: 5.0%; POLK inh: 3.9%[60.1 µM]; POLH inh: -21.5%

How did Cc1cc(C)c(NC(=O)Cn2cc(S(=O)(=O)Cc3ccccc3F)c3ccccc32)c(C)c1 do in these assays?
POLB inh: 5.3%; Pol iota inh: -1.5%; POLK inh: -20.0%; POLH inh: -9.2%

How did Cc1ccc(C)n1C(CC(=O)O)c1ccc(C#N)cc1 (stereo unspecified) do in these assays?
POLB inh: -1.7%; Pol iota inh: 50.1µM*; WRN helicase inh: inconclusive; POLK inh: 79.4µM*; POLH inh: 22.4µM*

What do the screens show for `N=c1c(C(=O)NCc2ccc(F)cc2)cc2c(=O)n3ccccc3nc2n1Cc1ccco1`?
POLB inh: inconclusive; Pol iota inh: 17.8µM*; WRN helicase inh: -21.9%; POLK inh: inconclusive; POLH inh: 39.8µM*

How did COc1cc(/C=C/c2cccc[n+]2C)ccc1OCC(=O)Nc1ccccc1 do in these assays?
POLB inh: 15.8µM*; Pol iota inh: inconclusive; WRN helicase inh: 11.0%; POLK inh: -25.0%; POLH inh: inconclusive

What do the screens show for `Cc1ccc(C(=O)OCC(=O)Nc2c(Cl)cc(S(N)(=O)=O)cc2Cl)o1`?
POLB inh: inconclusive; Pol iota inh: 70.8µM*; WRN helicase inh: -4.1%[11.6 µM]; POLK inh: inconclusive; POLH inh: 4.3%

What do the screens show for `CC(=O)C1=C(c2ccccc2)NC(=O)NC1c1ccc(O)c(O)c1` (stereo unspecified)?
POLB inh: 3.98µM*; Pol iota inh: 39.8µM*; WRN helicase inh: -14.0%; POLK inh: 79.4µM*; POLH inh: inconclusive

How did CC(=O)Nc1ccc(NC(=O)c2ccco2)cc1 do in these assays?
POLB inh: -4.5%; Pol iota inh: 18.9%; WRN helicase inh: 0.6%; POLK inh: -1.8%; POLH inh: 3.8%

What do the screens show for `COc1ccc(C(=O)C2C(=O)C(=O)N(Cc3ccco3)C2c2cccs2)cc1` (stereo unspecified)?
Pol iota inh: inconclusive; POLK inh: -22.4%

How did COc1ccc(C2/C=C\CN(CC(C)C)C(Cc3ccccc3)C(=O)N2Cc2ccc(F)cc2)cc1 (stereo unspecified) do in these assays?
Pol iota inh: 27.8%; POLK inh: -7.4%

What do the screens show for `O=C(C=Cc1ccco1)c1ccco1`?
Pol iota inh: inconclusive; WRN helicase inh: -23.5%; POLK inh: inconclusive; POLH inh: -1.1%

Results for O=C(CN1C(=O)/C(=C\C=C\c2ccccc2)SC1=S)Nc1ccc(F)cc1 ?
POLB inh: 3.7%; Pol iota inh: 6.3%; WRN helicase inh: 0.2%; POLK inh: -14.1%; POLH inh: -12.3%

What do the screens show for `COc1ccccc1CCNC(=O)Cn1ccc2cc(S(=O)(=O)N3CCCC3)ccc21`?
POLB inh: 2.8%; Pol iota inh: 25.1%; WRN helicase inh: -13.6%; POLK inh: -12.4%; POLH inh: -6.6%

How did CC(/C=N/NC(=O)c1nnn(-c2nonc2N)c1CN(C)C)=C\c1ccco1 do in these assays?
POLB inh: -0.2%; Pol iota inh: 20µM*; WRN helicase inh: -7.9%[11.6 µM]; POLK inh: 79.4µM*; POLH inh: -6.8%

How did C[C@@H](NC(=O)CN(c1ccccc1)S(=O)(=O)N(C)C)c1ccccc1 do in these assays?
POLB inh: -10.2%; Pol iota inh: 18.8%; POLK inh: 0.5%; POLH inh: -3.4%

Results for N#C/C(=C\c1ccc(Sc2ccc(Cl)cc2)o1)c1nc2ccccc2[nH]1 ?
POLB inh: 15.8µM*; Pol iota inh: inconclusive; WRN helicase inh: -5.7%; POLK inh: -8.1%; POLH inh: inconclusive

Results for Cc1ccc(C2CC(=O)Oc3c(C(C)C)ccc(C)c32)cc1 (stereo unspecified) ?
POLK inh: -12.6%

Results for Cc1ccc(NC(=O)CN(C)C(=O)c2ccc(OCc3cn4ccccc4n3)cc2)cc1 ?
Pol iota inh: inconclusive; WRN helicase inh: 0.3%[11.6 µM]; POLK inh: -38.2%; POLH inh: -14.3%

What do the screens show for `Cc1cc(NC(=O)C(C)SCC(=O)Nc2nnc(CC(C)C)s2)no1` (stereo unspecified)?
Pol iota inh: 33.8%; WRN helicase inh: 8.0%; POLK inh: 0.7%; POLH inh: -8.0%

Results for O=C(c1ccc(OCc2cn3ccccc3n2)cc1)N1CCN(S(=O)(=O)c2ccccc2F)CC1 ?
Pol iota inh: 79.4µM*; WRN helicase inh: -11.9%; POLK inh: -12.9%; POLH inh: inconclusive
